# In PubChem BioAssay AID686978 (National Center for Advancing Translational Sciences (NCATS), 2013):
# The whole screen tested about 420,000 compounds, of which about 64,000 (15%) were called active. About 27% were inconclusive and are not listed. A selection follows. Values without a mark were called inactive. Calls come from the whole dose curve; as a rule, active = well fitted inhibition curve with a large enough effect; inconclusive = small, poorly fitted or top-dose-only effect; inactive = flat fitted curve, though single readings scatter.
# Test: qHTS for Inhibitors of human tyrosyl-DNA phosphodiesterase 1 (TDP1): qHTS in cells in absence of CPT; note: nearly all actives have a fitted effect of over 55% in size
# Conditions: DT40 Tdp1-/- hTDP1 cells, no CPT, ATP luminescence, 48 h; activity change, negative = growth inhibition: at 46.2 µM (top of the series)
# In short: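 Seeded 400 DT40-hTDP1 cells/well (vehicle DMSO, no 20 nM CPT); pinned compounds; ≥48 hr at 37 °C; CellTiter-Glo luminescence as viability measure.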
# % is set by controls: 0 for no effect and ±100 for the full control effect; potency is the fitted concentration of half-maximal effect.
Compound,"activity change, negative = growth inhibition [%]",Potency
O=C(CSc1ccc(-c2cccs2)nn1)Nc1ccccc1F,-28.9,
Cc1nc([N+](=O)[O-])cn1CC(=O)Nc1ccc2c(c1)OCO2,-0.205,
CCOC(=O)c1cnn(Cc2ccccc2Cl)c1N,-12.2,
C=CCn1c(SCC(=O)NC)nnc1C12CC3CC(CC(C3)C1)C2,-17.5,
CCc1ccccc1NC1c2ccccc2C(=O)N1c1cccnc1 (stereo unspecified),-10.4,
CN(C)C(=O)c1ccc(NC(=O)c2ccccc2-c2ccccc2)cc1,5.43,
Cc1ccc(C)c(N2CCN(C(=O)CCCCCn3c(=S)[nH]c4ccc(N5CCOCC5)cc4c3=O)CC2)c1,,2.91 µM (active)
OC(COc1ccc2c(c1)CCC2)CN1CCN(c2cccc(Cl)c2)CC1 (stereo unspecified),,18.4 µM (active)
O=C(COc1ccccc1)N1CCc2ccccc2C1,-23,
Cn1c(N)c(C(=O)COC(=O)c2ccc3ccccc3c2)c(=O)n(C)c1=O,-16.8,
C=CCC(NC(=O)Cc1ccccc1)C(=O)NCCC (stereo unspecified),-4.55,
CCOc1ccc(CNC(=O)c2cc(=O)[nH]c3ccc(S(=O)(=O)N4CCCCC4)cc23)cc1,-0.677,
Cc1ccc(/C=N\n2c(-c3ccccc3)n[nH]c2=S)s1,-20.4,
O=C(CN1CCN(S(=O)(=O)c2ccc(F)cc2)CC1)NC1CC1,6.75,
CCOC(=O)c1ccc(NC(=S)Nc2cc(C)cc(C)n2)cc1,-23,
Cn1cc(-c2ccccc2)cc(C#N)c1=O,3.04,
O=C(COC(=O)c1ccccn1)NNC(=O)c1ccc([N+](=O)[O-])cc1,-9.03,
CC(C)=CCN1CCN(Cc2cc3ccccc3[nH]2)CC1CCO (stereo unspecified),12.1,
CSCCC(NC(=O)COc1ccccc1)C(=O)OCCOc1ccc(F)cc1 (stereo unspecified),-30,
O=C(O)COc1nsnc1N1CCOCC1,-2.57,
C[C@H](CO)N1C[C@H](C)[C@@H](CN(C)S(=O)(=O)c2ccc(F)cc2)Oc2ccc(NC(=O)CCC(F)(F)F)cc2C1=O,-26.2,
CC(C)NC(=O)Nc1cccc2c1O[C@H](CN(C)S(=O)(=O)c1cccs1)[C@@H](C)CN([C@H](C)CO)C2=O,,inactive
CC1(C)CC(=O)C=C(N2CCCC2)C1,-1.76,
CCCC(=O)Nc1nc2ccc(NC(=O)c3c(F)c(F)c(OC)c(F)c3F)cc2s1,,0.651 µM (active)
COc1ccc(/C=C2\SC(=S)N(CCC(=O)Nc3cccc(C(=O)O)c3)C2=O)cc1OC,19.5,
COc1ccc(-c2onc3ccc(C(C)=O)cc23)cc1,-13.7,

Compound,"activity change, negative = growth inhibition [%]",Potency
CCCCCCSc1ccc([C@@H]2[C@@H]3C(=O)N(CC)C(=O)[C@@H]3[C@]3(C(=O)OC)CCCCN23)cc1OC,,25.9 µM (active)
Nc1c(C(=O)OCC(=O)Nc2ccc(OC(F)F)cc2)[nH]c(=O)[nH]c1=O,2.04,
CCNc1ncc2nc(CCc3ccccc3)c(=O)n(-c3ccc(OC)cc3)c2n1,-21.2,
CC(CC(=O)O)C(=O)c1ccc(Cl)c([N+](=O)[O-])c1 (stereo unspecified),-3.74,
COC(=O)c1ccc(NC(=O)CSc2nnc(C3CC3)n2C)cc1,-18.5,
CCn1cc(C(=O)NCCO)c(=O)c2cc(F)c(N3CCN(C)CC3)cc21,2.98,
Cc1ccc(C(=O)N/C(=C/c2cccs2)C(=O)NCC2CCCO2)cc1 (stereo unspecified),-6.29,
Nc1cc(=O)nc(SCc2ccccc2)n1Cc1ccco1,-21.7,
Cc1nc2c(-c3ccccc3)c(C)[nH]n2c(=O)c1Cl,-2.41,
COc1cccc(OC)c1C(=O)Nc1c(C(=O)N2CCN(c3ccccn3)CC2)oc2ccccc12,,25.9 µM (active)
CC(C)n1c(C(O)c2ccccc2)nc2ccccc21 (stereo unspecified),-4.93,
O=C(NCCc1ccc(C(F)(F)F)cc1)c1ccc2c(c1)OCO2,7.51,
CCn1ccnc1CN1CCCC(C(=O)c2ccc3c4c(cccc24)CC3)C1 (stereo unspecified),,4.61 µM (active)
COc1ccc(N2C(=O)C3CCCN3C2c2cc(OC)c(OC)cc2OC)cc1 (stereo unspecified),-20.9,
COC(=O)C1=C(C)N(C)C(=S)NC1c1cc(OC)ccc1OC (stereo unspecified),-6.15,
CCOc1ccccc1C(=O)NCC(c1ccc(N(C)C)cc1)N1CCCC1 (stereo unspecified),-76.7,
O=C(Cc1ccc(F)cc1)N1CCN=C1SCc1cccc([N+](=O)[O-])c1,4.03,
CCOC(=O)c1c(NC(=O)CSc2cn(CCNC(=O)c3cccc(C(F)(F)F)c3)c3ccccc23)sc2c1CCC2,-3.22,
O=C(CN1C(=O)NC2(CCCCCC2)C1=O)NCc1ccc(F)cc1,3.82,
CC(=O)NC1C(Oc2ccc(C)cc2)OC2COC(c3ccco3)OC2C1O (stereo unspecified),-25.2,
Cc1nc(C)c(C(=O)N(c2ccc(C)c(C)c2)C(C(=O)NCc2ccco2)c2ccccc2)s1 (stereo unspecified),-13,
O=C(CCSCc1ccccc1F)N1CCN(c2ccc(Cl)cc2)CC1,,18.4 µM (active)
COC(=O)CN(c1nc(C)c(Cl)c(OC)n1)S(=O)(=O)c1ccc(C)cc1,-18.2,
O=C(O)CC(c1ccccc1)n1cnnn1 (stereo unspecified),-13.6,
COc1ccc(S(=O)(=O)N2CCOCC2)cc1C(=O)Nc1nc2ccccc2s1,-18.8,
COc1cc(OC)cc(C(=O)NNC(=O)CNC(=O)c2ccc(Br)o2)c1,-1.82,

Compound,"activity change, negative = growth inhibition [%]",Potency
COc1cc(-c2cccnc2)cc2c1OCCN(C(=O)Cc1csc(C)n1)C2,-6.19,
CC(=O)N1c2ccc(S(=O)(=O)N3CCC(C(=O)NCc4ccc(F)cc4)CC3)cc2CC1C (stereo unspecified),-11.9,
Cc1cccc(S(=O)(=O)c2cn(Cc3ccccc3)c3cc(N4CCOCC4)c(F)cc3c2=O)c1,,20.6 µM (active)
O=C1NC2(CCCCCC2)C(=O)N1CCS(=O)(=O)Oc1ccccc1,-21.8,
Cc1ccc(C)c(N(CC(=O)NCc2ccco2)C(=O)CCC(=O)Nc2ccccn2)c1,-29.9,
CC(=O)Nc1cccc(C(=O)OCC(=O)c2ccc3c(c2)OCO3)c1,-25.7,
Cc1cc(C)cc(NC(=O)N(C)Cc2ccccc2)c1,-6.83,
O=C(NCc1ccc(F)cc1)c1cc(C2CCCCN2C(=O)c2ccccn2)on1 (stereo unspecified),,20.6 µM (active)
CC(=O)c1cc(C#N)c(N2CC(C)OC(C)C2)nc1C (stereo unspecified),15.6,
Cc1ccc(/C=N/NC(=O)C2=NNC(c3ccccc3)(c3ccccc3)C2)c(O)c1,,4.11 µM (active)
CCOc1ccc(CCN2C(=O)C(=O)N([C@@H](Cc3ccc(O)cc3)CN3CCC[C@H]3CN3C(=O)C(=O)NC[C@@H]3CC(C)C)C[C@@H]2Cc2ccccc2)cc1,-19.2,
COc1ccc(OCC(O)CNCCNc2nccc(C(F)(F)F)n2)cc1 (stereo unspecified),-11.4,
CC(=O)N1CCN(C(=O)Nc2cccc(C(F)(F)F)c2)CC1,-15.5,
CN(C)c1cc[n+](Cc2ccccc2)cc1,,0.411 µM (active)
COc1ccc(C2CC(=O)Nc3sc(=N)c4c(N)c(C#N)c(N)nc4c32)cc1OC (stereo unspecified),-15.6,
COc1cc(-c2nc(S(=O)(=O)c3ccc(Cl)cc3)c(N(C)C)o2)cc(OC)c1OC,-18.5,
COc1ccc(OC)c(S(=O)(=O)N(C)CC(=O)N2CCN(c3ccccc3)CC2)c1,-2.97,
COc1ccc(-c2ccc(CCC(=O)O)n2-c2ccc(O)cc2)cc1,-9.04,
O=[N+]([O-])c1ccccc1/C=C/CN1CCC(O)CC1,,inactive
Cc1ccc(C)c(N2CCN(C(c3ccccc3)c3nnc(-c4ccccc4)o3)CC2)c1 (stereo unspecified),,23.1 µM (active)
Cc1ccc(NC(=O)c2ccn(C(=O)Nc3ccccc3)n2)c(C)c1,-5.12,
O=C(COc1ccccc1F)NNC(=O)c1ccc(N2CCCCC2)c([N+](=O)[O-])c1,-82,
CN1CCN(NC(=O)Nc2ccc(Br)cc2)CC1,8.78,
CSc1ccc(/C=N/NC(=O)c2cccc(Cl)c2)cc1,6.76,
CCc1nc2ccc(C(=O)Nc3cc(-c4ccccc4)ccc3OC)cn2c1N(CC)CC(=O)N(C)C,,11.6 µM (active)
CC(=O)c1c(C)[nH]c(C(=O)NCCCN2CCCC2)c1C,5.85,

Compound,"activity change, negative = growth inhibition [%]",Potency
Cc1cc(C(F)F)nn1CC(=O)NC1CCCCCC1,2.11,
CCC(=O)N1c2ccccc2NC2=C(C(=O)CCC2)C1c1ccco1 (stereo unspecified),-2.89,
COc1ccc(C2=NN(C(C)=O)C(c3ccccc3)C2)cc1 (stereo unspecified),-9.61,
C=C1C2C[C@H](O)C(C)(C)[C@@]2(O)[C@H](O)C[C@]23C[C@@](C)(O)[C@H](CC[C@H]12)[C@H]3O (stereo partly specified),12.3,
O=C(CSc1nc2ccccc2c(=O)n1CCCO)NC1CC1,24.5,
CCC(=O)c1ccc(OCC(=O)OCC(=O)N2CCc3ccccc3C2)cc1,-16.3,
CSCC[C@H](NC(=O)N1CCn2c1nc1ccccc12)C(=O)NCc1ccc2c(c1)OCO2,-8.33,
O=C(CCS(=O)(=O)Cc1ccccc1)Nc1ccc2c(c1)OCCO2,-0.997,
CC1(C)CC(=O)C2=C(C1)Nc1cc(C(=O)c3ccccc3)ccc1NC2c1ccccn1 (stereo unspecified),-1.7,
COc1ccc(CC(=O)Nc2ccc(-c3nnc(-c4ccc(C)cc4)o3)cc2)cc1,-10.4,
O=C1c2ccccc2C(O)N1Cc1ccccc1Cl (stereo unspecified),-7.23,
CN1CCN(c2ccc(NC(=O)c3ccc4c(c3)OCCO4)cc2Cl)CC1,-17.4,
CCC(C)C(CO)NC(=O)/C=C/[C@H]1O[C@@H](n2cnc3c(NC(=O)c4ccccc4)ncnc32)[C@H](O)[C@@H]1O (stereo partly specified),9.97,
Cc1ccc(C(=O)Nc2ccccc2C(=O)NC2CCCCC2)cc1S(=O)(=O)N1CCOCC1,,18.4 µM (active)
Cc1ccc(N2CCN(C3=NC(=O)/C(=C\c4cccs4)S3)CC2)cc1,-22.3,
Cc1ccc(C)c(S(=O)(=O)Nc2cc(C)on2)c1,24.7,
COCOCCn1cc(CN2CCS(=O)(=O)N(Cc3ccc(-c4ccccc4)cc3)C(CC(C)C)C2=O)nn1 (stereo unspecified),,18.4 µM (active)
COc1ccc(C2C(C(=O)Nc3ccccc3OC)=C(C)Nc3nnnn32)c(OC)c1 (stereo unspecified),-22.7,
COc1cc(C2OC(c3cc(OC)c(OC)c(OC)c3)C(C)C2C)cc(OC)c1OC (stereo unspecified),,18.4 µM (active)
CCOc1cc(C(=O)Nc2c(C)ccc3nsnc23)cc(OCC)c1OCC,-22.1,
CCC(=O)Nc1nc(OC)cc(OC)n1,-21.4,
Cc1ccnc2nc(C(=O)OCC(=O)N(CC(C)C)CC(C)C)nn12,-5.82,
O=C(C[C@H]1C/C=C\C[C@@H](NC(=O)OCC2c3ccccc3-c3ccccc32)C(=O)O[C@@H](c2ccccc2)CNC1=O)N[C@H](CO)Cc1ccccc1,,18.4 µM (active)
